# Source: PubChem
# An excerpt weighted towards active compounds, which were near 4.3% of everything screened.
# dFosB act – activators of delta FosB homodimer, primary screen, biochemical, fluorescence polarization, TAMRA-CDK5 oligo, single point; Protein FosB (Mus musculus), P13346; purified delta FosB; percent of positive-control signal above neutral wells; activation, % at 25 µM; 0.99% of 340,000 active;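 active = mean activation above about 17%, with every replicate also reaching it, limit read from the data, passing the limit was not always enough; inconclusive = only one of the two conditions met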
# UBC13 polyUb – UBC13 polyubiquitin chain formation inhibitors, primary screen, biochemical, TR-FRET, uHTS; Ubiquitin-conjugating enzyme E2 N (Homo sapiens), P61088; inhibition, % at 20 µM; 0.47% of 330,000 active; AID 485273, 2010; in the data active = inhibition above about 45%, passing the limit was not always enough; inconclusive = no clear call, values can overlap the other calls
# Target sequence (P61088 whole entry, looked up): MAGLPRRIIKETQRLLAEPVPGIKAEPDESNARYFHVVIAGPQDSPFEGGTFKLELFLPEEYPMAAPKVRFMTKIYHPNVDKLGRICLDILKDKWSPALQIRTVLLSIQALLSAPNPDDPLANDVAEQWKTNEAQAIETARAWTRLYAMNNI
# Yeast superoxide – reduction of superoxide in aged yeast, primary screen, HTS. 0.18% of 330,000 active. superoxide response (% of plate mean), % at 10 µM. AID 2690, 2010. S. cerevisiae aged cells, superoxide DHE fluorescence; stronger effect = lower value;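 active = superoxide response under a set limit, about three screen SD below normal, cut at about 65% in these data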;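 note: yeast aged for seven days with compound at 30 °C before DHE staining; 100% = average MFI of all compound-treated wells on the plate with controls excluded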
# NALP1 yeast inh – NALP1 inflammasome inhibitors in reconstituted yeast, colorimetric, S. cerevisiae, triplicate retest; S. cerevisiae NALP1/ASC/caspase-1 growth, X-gal OD620, 72 h; inhibition, % at 10 µM; 0.61% of 280,000 active; AID 2071, 2009; in the data active = inhibition mostly above about 24%, no sharp cut-off; inactive = mostly below about 32%
# NR3A LBD binder – binders of NR3A ligand-binding domain, primary screen, biophysical, differential scanning fluorimetry, uHTS; Glutamate receptor ionotropic, NMDA 3A (GRIN3A) ligand-binding domain; NR3A LBD differential scanning fluorimetry, Tm shift; 0% = protein alone, 100% = glycine-bound protein; Tm shift relative to glycine control, % at 25 µM; 2.5% of 340,000 active; AID 1259313, 2017;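 active = melting temperature shift of at least 10% of the positive control shift, at one fixed dose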
# Numbers without * were called inactive; ? = inconclusive; / = not tested or not shown.
SMILES,dFosB act,UBC13 polyUb,Yeast superoxide,NALP1 yeast inh,NR3A LBD binder
CCN(Cc1nc2cc(Cl)ccc2c(=O)[nH]1)C(=O)c1cc(C2CC2)nn1-c1ccccc1,-3,2,/,/,-9
Cc1ccc(Oc2nc(C(F)(F)F)nc3ccccc23)cc1,-2,0,97,32,-1
O=C(CN1CSCC1=O)N1CCN(S(=O)(=O)c2cc(C(F)(F)F)ccc2Cl)CC1,-4,6,/,/,3
CNC(=O)N(O)C1N(NC(=O)Nc2ccccc2)C(=S)SC1(C)C (stereo not given),2,-1,88,/,0
Nc1n[nH]c(N)c1N=Nc1cccc(F)c1,-5,-5,106,22,-25
CC1(C)C[C@H](O)[C@@]23C[C@@H](OC2=O)[C@]2(C)C(=CCC4[C@@]5(C)CC[C@H](O)C(C)(C)C5CC[C@]42C)[C@@H]3C1 (stereo not given in full),/,-3,106,/,-12
COCCn1cc(C(=O)c2cc(Br)ccc2O)cc(C#N)c1=O,1,-5,93,6,-2
COC(=O)c1ccc(NC(=O)Nc2ccc(F)c(Cl)c2)cc1,1,-2,104,-6,41*
Cc1ccccc1OCc1csc(N)n1,-2,-6,116,45*,-1
Cc1c(C(=O)NC(=S)Nc2ccc(NC(=O)c3cccs3)cc2)cccc1[N+](=O)[O-],2,-14,97,/,11*
Cc1ccnc(N2C(=O)c3ccccc3C2Nc2ccccc2Cl)c1 (stereo not given),-5,12,99,21,-4
CCn1c(SCC(=O)Nc2ccc(NC(=O)c3cccs3)cc2)nnc1-c1cccnc1,-8,-6,105,-6,21*
Cc1ccc(CCNc2ncnc(Cl)c2N)cc1,-5,/,/,/,8
Cc1onc(-c2c(F)cccc2Cl)c1C(=O)OCC(=O)NC(c1ccccc1)c1ccccc1,-1,6,95,15,0
Cc1ccc(NC(=O)c2ccccc2NS(=O)(=O)c2ccc(F)cc2)cc1S(=O)(=O)N1CCCCC1,0,-7,99,26,28*
COC(=O)[C@H](Cc1ccccc1)NC(=O)O[C@@H]1C(=O)c2cc(OC)ccc2O[C@H]1c1ccc(OC)c(Br)c1,/,32,108,23,/
Cc1ccc(S(=O)(=O)NC(=O)c2cccc(Br)c2)cc1,2,-15,93,9,0
Cc1ccc(S(=O)(=O)N2CCOC23CCN(S(=O)(=O)c2cccs2)CC3)cc1,0,2,98,/,12*
CN(C)S(=O)(=O)c1cc(NC(=O)COC(=O)Cc2ccc(Br)cc2)ccc1Cl,-2,5,79,29,15*
COc1cc(C(=S)N2CCCC2)ccc1OS(=O)(=O)c1ccc(NC(C)=O)cc1,-6,-11,89,-23,20*
Cc1ccc(Sc2ncccc2NC(=O)c2ccccc2Cl)cc1,-2,-8,83,-16,14*
O=C(Nc1cccnc1)c1noc2c1CCCC2,-8,6,110,24,11*
Cc1nc(Cl)cc(N/N=C/c2ccc(O)cc2O)n1,2,-11,103,4,19*
COc1ccc(CC(=O)Nc2cccc(-c3nnc(-c4ccco4)o3)c2)cc1,67*,-3,116,0,-11
Cc1cc(C(=O)Nc2cccc(NC(=O)c3ccco3)c2)ccc1[N+](=O)[O-],-13,-16,114,4,-4
SMILES,dFosB act,UBC13 polyUb,Yeast superoxide,NALP1 yeast inh,NR3A LBD binder
CC1CCCN(S(=O)(=O)c2ccc(C(=O)Nc3nnc(-c4ccccn4)o3)cc2)C1 (stereo not given),-7,-11,74,4,-2
O=C(NN=C1CCCCCC1)c1c[nH]c2ccccc12,0,6,120,10,20*
O=C(CCCc1nc(-c2ccc(Cl)cc2)no1)NC1CCCC1,-2,-5,103,7,1
CC(C)c1ccc(S(=O)(=O)Nc2ccc(SC(F)F)cc2)cc1,-10,-13,98,30,13*
CCOc1ccccc1NC(=O)C(c1ccccc1)N1CCN(CC(=O)N2CCCC2)CC1 (stereo not given),-15,4,95,/,-1
C/C(=N\NC(=O)C1(C)CC1(Br)Br)c1cccc(NC(=O)c2ccc(C)o2)c1 (stereo not given),-22,10,104,10,11*
COc1ccc(NC(=S)NC(=O)/C=C/c2cccs2)cc1,4,1,84,10,-2
